A selection: hits, their analogues and other compounds. The true share with any hit is near 2.8%.
PAFAH2 inh = inhibitors of human PAFAH2 | Q99487 | recombinant PAFAH2, FP-rhodamine activity probe, fluorescence polarization | inhibition, % at 3.39 µM | actives 0.99% (n = 340,000);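 active = inhibition above the mean over all tested compounds plus 3 SD, cut at about 30% in these data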;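 note: inhibitors block probe labeling of enzyme so polarization drops; 0% = enzyme with DMSO and 100% = wells lacking PAFAH2 protein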
PAFAH1B2 FP inh = PAFAH1B2 (human) inhibition | actives 1.2% (n = 340,000) | P68402 | recombinant PAFAH1B2, FP-rhodamine activity probe, fluorescence polarization | inhibition, % at 3.39 µM | AID 492953;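 active = inhibition above the mean of all tested compounds plus 3 SD, cut at about 24% in these data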;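 note: 0% = enzyme with DMSO and 100% = wells lacking PAFAH1B2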
PME-1 primary = PME-1 (human) inhibition; actives 0.53% (n = 320,000); inhibition, % at 5.9 µM; recombinant PME-1, FP-Rh probe fluorescence polarization;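 active = inhibition above the campaign mean of all compounds plus 3 SD, cut at about 26% in these data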;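 note: competitive labeling of PME-1 active site by serine hydrolase directed probe; 0% = PME-1 with DMSO and 100% = wells lacking PME-1 enzyme; inhibitors block probe labeling so polarization falls and inhibition rises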
PAFAH1B3 inh = PAFAH1B3 (human) inhibition. Q15102. recombinant PAFAH1B3, FP-rhodamine probe, fluorescence polarization. inhibition, % at 3.39 µM. actives 0.28% (n = 340,000);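 active = inhibition above the screen-wide average of all tested compounds plus 3 SD, cut at about 25% in these data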;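 note: 0% = enzyme with DMSO only and 100% = wells lacking PAFAH1B3 protein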
Target sequence (Q15102 whole entry, looked up): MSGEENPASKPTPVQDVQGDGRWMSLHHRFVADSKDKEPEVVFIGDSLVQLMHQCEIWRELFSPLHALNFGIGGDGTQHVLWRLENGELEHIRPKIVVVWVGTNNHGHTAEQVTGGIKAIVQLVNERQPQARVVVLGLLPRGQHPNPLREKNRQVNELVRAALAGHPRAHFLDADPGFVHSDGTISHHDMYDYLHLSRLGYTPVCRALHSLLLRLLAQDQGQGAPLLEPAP
Fam108B counter = Fam108B inhibition, counter-screen for RBBP9 inhibitors. recombinant Fam108B, FP-Rh probe fluorescence polarization. inhibition, % at 9.51 µM. actives 0.33% (n = 300,000). AID 1947;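 active = inhibition above the screen mean inhibition plus 3 SD, computed separately per campaign, cut at about 18% in these data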;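 note: inhibitors lower polarization as less probe binds the enzyme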
pPAFAH inh = inhibitors of human plasma PAF acetylhydrolase (pPAFAH) | inhibition, % at 3.39 µM | AID 463082 | recombinant pPAFAH, FP-rhodamine probe fluorescence polarization | Q13093 | actives 1.5% (n = 330,000);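 active = inhibition above the mean inhibition across the screen plus 3 SD, cut at about 25% in these data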;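 note: inhibitors block binding of the rhodamine activity-based probe so polarization drops; 0% = enzyme with DMSO and 100% = wells lacking pPAFAH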
Target sequence (Q13093 whole entry, looked up): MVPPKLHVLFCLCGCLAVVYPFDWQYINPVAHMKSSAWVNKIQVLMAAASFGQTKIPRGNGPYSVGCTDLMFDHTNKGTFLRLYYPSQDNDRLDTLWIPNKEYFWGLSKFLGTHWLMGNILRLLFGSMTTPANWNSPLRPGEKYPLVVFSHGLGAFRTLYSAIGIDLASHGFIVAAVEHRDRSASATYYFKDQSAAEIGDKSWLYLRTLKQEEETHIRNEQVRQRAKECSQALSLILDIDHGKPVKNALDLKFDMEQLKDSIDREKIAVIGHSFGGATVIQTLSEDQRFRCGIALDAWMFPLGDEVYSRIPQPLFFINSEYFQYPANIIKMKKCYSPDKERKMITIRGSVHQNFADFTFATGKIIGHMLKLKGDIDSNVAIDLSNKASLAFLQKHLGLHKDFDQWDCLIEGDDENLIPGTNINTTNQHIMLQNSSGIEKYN
PAFAH2 confirm = confirmation of human PAFAH2 inhibitors. shares compounds with PAFAH2 inh. recombinant PAFAH2, FP-rhodamine activity probe, fluorescence polarization. inhibition, % at 3.39 µM. actives 65% (n = 2,300);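 active = mean inhibition over three repeats above a set limit taken from the earlier primary screen, cut at about 30% in these data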;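 note: inhibitor blocks binding of rhodamine activity probe so polarization falls; 0% = enzyme with DMSO and 100% = wells lacking PAFAH2 protein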
* hit, by the source's call; nt = no result shown.

SMILES | PAFAH2 inh | PAFAH1B2 FP inh | PME-1 primary | PAFAH1B3 inh | Fam108B counter | pPAFAH inh | PAFAH2 confirm
O=S(=O)(O)c1cccc2cccc(Nc3ccccc3)c12 | 31* | 5 | 9 | 13 | 8 | 22 | 7
COc1cccc(/C=C/C(=O)OCC(=O)NCc2ccc3c(c2)OCO3)c1 | 35* | 4 | nt | 6 | nt | 2 | 17
CCC1=NN2C(=N)/C(=C\c3cccn3-c3ccc(C)c(C)c3)C(=O)N=C2S1 | 10 | 1 | -11 | 5 | -5 | 10 | nt
Cc1ccc(C(=O)OCC(=O)NCc2cccs2)cc1 | 53* | -1 | -3 | -8 | -3 | 18 | 46*
O=C(NCCN1C(=O)S/C(=C\c2ccc(Cl)c([N+](=O)[O-])c2)C1=O)C1=COCCO1 | 3 | 4 | 3 | 10 | -3 | 10 | nt
CC(=O)c1ccc(NC(=O)Nc2ccc(NS(=O)(=O)c3ccc(C)cc3)cc2)cc1 | -29 | -7 | 7 | 2 | -1 | 7 | nt
CC1CCN(C(=O)CCS(=O)(=O)c2cc3c(cc2Cl)NC(=O)CO3)CC1 | 3 | 1 | 3 | 2 | 2 | -8 | nt
CCOc1ncccc1C(=O)OCC(=O)Nc1cc(S(=O)(=O)N2CCOCC2)ccc1Cl | 44* | -3 | 22 | 2 | 4 | 14 | 39*
O=C(N[C@@H]1C[C@H]2CC[C@@H]1C2)c1ccco1 | 0 | 6 | 4 | 5 | 10 | 3 | nt
Cc1ccc(C(=O)OCc2nnc(-c3ccc(Br)cc3)o2)cc1 | 72* | 0 | 9 | 8 | -3 | 10 | 58*
CCCCNC(=O)c1onc(CSc2ccccc2F)c1C(=O)O | 23 | 6 | -1 | 10 | -1 | 2 | nt
CC1(C)C(/C=C/C=C/C=C/C=C2\N(CCCCS(=O)(=O)O)c3ccc4ccccc4c3C2(C)C)=[N+](CCCCS(=O)(=O)[O-])c2ccc3ccccc3c21 | 43* | -12 | -52 | -32 | -4 | 29* | 26
CC(CCc1ccccc1)NC(=O)COC(=O)c1cccc(N(C)C)c1 (centres undefined) | 58* | 1 | 10 | -1 | 8 | 22 | 36*
NS(=O)(=O)c1ccc(O)c(NC(=O)c2ccc([N+](=O)[O-])cc2)c1 | 31* | -3 | -2 | 4 | -3 | 6 | 29
Nc1ccc(C(=O)OCC(=O)Nc2cccc(S(=O)(=O)NC3=NCCCCC3)c2)cc1[N+](=O)[O-] | 54* | 3 | nt | 4 | nt | 6 | 60*
COc1ccc(/C=C/C(=O)OCC(=O)NC(C)CCc2ccccc2)cc1 (centres undefined) | 68* | 7 | nt | 7 | nt | 7 | 55*
COc1ccccc1CNC(=O)COC(=O)c1ccc(C)s1 | 75* | 4 | 5 | 3 | nt | 21 | 62*
CCN(CC)S(=O)(=O)c1cccc(C(=O)OCC(=O)C23CC4CC(CC(C4)C2)C3)c1 | 40* | 8 | -5 | 0 | -3 | 5 | 25
COc1cc(N)c(Cl)cc1C(=O)OCC(=O)N1CCc2ccccc21 | 33* | 3 | 7 | 0 | nt | 2 | 18
CCOc1ccc(C(=O)OCC(=O)NCCCc2ccccc2)cc1 | 55* | 1 | 1 | -2 | -2 | 13 | 35*
Cc1cc2[nH]c(=O)c(=O)[nH]c2cc1S(=O)(=O)Nc1cccc(Cl)c1C | 3 | 7 | 4 | 4 | 1 | 5 | nt
CN(C)c1ccc(C(=O)OCC(=O)c2cccs2)cc1 | 71* | -1 | -3 | 3 | 0 | 3 | 76*
O=C(O)CCC(=O)Nc1ccc(C(=O)OCC(=O)c2ccc(Cl)cc2)cc1 | 42* | 4 | -1 | 7 | -3 | 3 | 28
O=C(CCc1ccc(O)c(O)c1)N/N=C/c1ccc2c(c1)OCO2 | 9 | 2 | -5 | 7 | 1 | 21 | nt
CCCCn1c(N)c(N(Cc2ccccc2OC)C(=O)COc2ccc(F)cc2Cl)c(=O)[nH]c1=O | -6 | 1 | 3 | 3 | 1 | 2 | nt
SMILES | PAFAH2 inh | PAFAH1B2 FP inh | PME-1 primary | PAFAH1B3 inh | Fam108B counter | pPAFAH inh | PAFAH2 confirm
Cc1ccc(-c2nc3sc(C(N)=O)c(N)c3c3c2CCCC3)cc1 | 7 | -1 | -7 | 2 | -1 | 5 | nt
CCN(CC)S(=O)(=O)c1cc(NC(=O)COC(=O)c2ccc(NC(=O)CC#N)cc2)ccc1C | 51* | -9 | -2 | -21 | -3 | 20 | 50*
Cc1cc(C)c2c(-n3cccc3)nn(C)c2n1 | -7 | 3 | -8 | 6 | -4 | 6 | nt
O=C(COC(=O)c1cccs1)NCC1CCCCC1 | 79* | 3 | -1 | 4 | 0 | 5 | 82*
Cc1cc(Cl)ccc1NC(=O)CN1C(=O)C(=O)N(C2CCCC2)C1=O | 8 | 3 | 3 | -3 | nt | 0 | nt
CC(C)(Oc1ccc(Cl)cc1)C(=O)OCC(=O)NCCc1ccccc1 | -1 | 3 | -3 | 5 | -4 | 12 | nt
COc1ccc(NC(=O)O/N=C/c2ccc(N(C)C)cc2)cc1 | -5 | 4 | 9 | 4 | 0 | 7 | nt
O=C(COC(=O)c1ccc(O)cc1O)NC12CC3CC(CC(C3)C1)C2 | 75* | 12 | -9 | -2 | nt | 12 | 60*
COC(=O)c1ccc(CNC(=O)COC(=O)CCN2C(=O)C3CC=CCC3C2=O)cc1 (centres undefined) | -2 | -1 | -1 | -2 | 2 | 7 | nt
CN(CC(=O)Nc1ccc(F)cc1)S(=O)(=O)c1ccc2c(c1)c(=O)n(C)c(=O)n2C | -5 | 1 | 0 | 14 | -2 | 7 | nt
CCN(CC)CCCNc1nc2ccccc2c2nc(-c3ccncc3)nn12 | 4 | 3 | 3 | 8 | 1 | 5 | nt
CCOC(=O)C1CC2=C(CCCC2=O)NC1=O (centres undefined) | 32* | 3 | nt | 7 | nt | nt | 22
CCCCNC(=O)c1onc(CSc2ccccc2C)c1C(=O)O | 30* | 12 | -1 | 8 | 3 | 4 | 35*
COc1ccc(OC)c(NC(=O)CCNS(=O)(=O)c2ccc3c(c2)oc(=O)n3C)c1 | -3 | 3 | 2 | -5 | -4 | 4 | nt
CCc1cccc(NC(=O)COC(=O)/C=C/c2cccs2)c1 | 73* | 3 | -4 | 1 | -4 | 17 | 78*
CCOC(=O)N1CCN(C(=O)c2ccccc2NC(=O)c2ccc(Br)cc2)CC1 | 44* | 2 | 3 | -2 | 0 | -4 | 26
CCN(CC)S(=O)(=O)c1ccc(O)c(C(=O)OCC(=O)Nc2ccc(OC(F)(F)F)cc2)c1 | 38* | -1 | -6 | 8 | -10 | 20 | 28
CCN(CC)S(=O)(=O)c1ccc(O)c(C(=O)OCC(=O)NC23CC4CC(CC(C4)C2)C3)c1 | 77* | 14 | nt | 2 | nt | 5 | 68*
COc1cccc(CNC(=O)c2cc(S(=O)(=O)N3CCCC3)cn2C)c1 | -2 | -2 | 2 | 1 | -3 | 9 | nt
